# Compound activity as filed in PubChem BioAssay.
# GAA spleen mod – inhibitors or activators of human alpha-glucosidase in spleen homogenate; P10253; human spleen homogenate, 4-MU-alpha-glucoside fluorescence; Potency, µM (top dose mostly 79.9 µM), usual class: inhibitors; 240,000 compounds, 0.006% hits; AID 2112
#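 Compounds were titrated against alpha-glucosidase in spleen homogenate at pH 5.0, with 1 mM 4-methylumbelliferyl substrate for 40 min at 37 C. Reactions were quenched with pH 10 NaOH/glycine and fluorescence measured.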
# GAA inh – alpha-glucosidase (human) inhibition; 200,000 compounds, 0.005% hits; AID 1466; Potency, µM (titrated, usually from 76.9 µM), usual class: inhibitors; purified human GAA, 4-MU-alpha-glucoside fluorescence
#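 Human enzyme at 4 nM with 400 uM 4-methylumbelliferyl-alpha-D-pyranoside, citrate/phosphate buffer pH 5.0, 0.005% Tween-20, 20 min at room temperature. Compounds up to 77 uM. 4-MU fluorescence (Ex 365/Em 440) read after NaOH/glycine stop; AC50 from Hill fit.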
# GLA inh pH 4.5 – inhibitors of human alpha-galactosidase A at pH 4.5; P06280; purified enzyme, 4-MU-alpha-Gal fluorescence, pH 4.5; activity change, negative = inhibition, % at 105 µM; 230,000 tested, under 10 active; AID 1467
# Target sequence (P06280 whole entry, looked up): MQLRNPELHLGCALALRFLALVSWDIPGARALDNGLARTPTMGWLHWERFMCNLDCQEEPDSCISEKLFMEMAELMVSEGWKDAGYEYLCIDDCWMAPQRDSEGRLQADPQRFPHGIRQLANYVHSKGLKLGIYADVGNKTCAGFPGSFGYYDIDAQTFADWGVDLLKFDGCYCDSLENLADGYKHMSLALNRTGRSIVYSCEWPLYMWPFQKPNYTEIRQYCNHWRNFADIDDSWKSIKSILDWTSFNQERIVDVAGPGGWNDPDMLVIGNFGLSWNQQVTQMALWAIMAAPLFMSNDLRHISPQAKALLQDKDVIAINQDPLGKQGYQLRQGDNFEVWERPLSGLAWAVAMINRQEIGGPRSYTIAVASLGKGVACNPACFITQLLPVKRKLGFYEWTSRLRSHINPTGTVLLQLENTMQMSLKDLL
# aGal spleen mod – inhibitors or activators of human alpha-galactosidase in spleen homogenate; Potency, µM (series often up to 80 µM), actives largely listed as inhibitors; human spleen homogenate, 4MU-alpha-Gal fluorescence, 40 min; 240,000 compounds, 0.008% hits; AID 2107
#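 Spleen homogenate 1 ug + cpd (titration) + 4-MU-alpha-D-galactopyranoside 1 mM; 37C 40 min; 50 mM citrate/phosphate pH 5.0, 0.01% Tween-20; stop pH 10; fluorescence 365/440; AC50 via Hill.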
# GAA glycogen – GAA glycogen-cleavage inhibition or activation | P10253 | AID 2100 | recombinant GAA, glycogen substrate, Amplex Red glucose oxidase fluorescence | Potency, µM (top dose mostly 76.4 µM), hits mostly inhibitors | 300,000 compounds, 0.38% hits;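 further: the screen sought inhibitors and activators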
#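 Recombinant human enzyme (4 nM); glycogen substrate; 37 C, 40 min, pH 5.0. Readout: coupled glucose oxidase/Amplex Red fluorescence.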
# N370S GC – inhibitors or activators of N370S glucocerebrosidase for Gaucher disease | P04062 | N370S GC spleen homogenate, 4MU-glucoside fluorescence | Potency, µM (top dose mostly 59.4 µM), most hits filed as inhibitors | 330,000 compounds, 0.092% hits | AID 2101
# A number is an active result; – = inactive; ? = inconclusive; · = no result shown; [ ] = another dose, or the depositor's remark. Rows were chosen to be rich in hits. Some 0.43% of all compounds tested hit in one or more screens of this group. The call rests on the fitted dose curve; in most records, active means well fitted curve in the direction sought with a large enough effect; inconclusive means small, poorly fitted or top-dose-only effect, or another doubt; inactive means no such curve, though single readings can be large; an effect the other way counts as inactive or inconclusive.
SMILES,GAA spleen mod,GAA inh,GLA inh pH 4.5,aGal spleen mod,GAA glycogen,N370S GC
CCCCc1nc2c(c3c1C[C@H](C)OC3)CN(C(=O)NCCCC(=O)OCC)CC2,–[17.4 µM],·,–,–[17.5 µM],·,–[12.8 µM]
CCN(CC)c1ccc(/C=N/Nc2nc(C)cc(C)n2)cc1,–,·,–,–,11µM,–
Cc1cccc(C)c1N1C(=O)CC(N(O)c2ccccc2)C1=O (stereo not drawn),–,–,–,–,31.6µM,–
O=c1cc2c(=O)oc3cc(O)c(O)oc3c2c(O)c1O,–,–,–,–,8.9µM,–
CC(N)(C(=O)O)c1ccc(S(=O)(=O)O)cc1 (stereo not drawn),–,·,·,–,·,–
NC(=O)c1ccc2nc(-c3ccc(Oc4ccc(Cl)cc4)cc3)[nH]c2c1,–,·,·,–,·,–
O=S1(=O)CC/C(=N\Nc2ccccc2)c2ccsc21,–,–,–,–,25µM,–
O=C1c2cccc3cccc(c23)C(=O)N1CC1CCN(CC(O)COc2ccc3ccccc3c2)CC1 (stereo not drawn),–,–,–,–,25µM,–
COc1cccc2c(SCC(=O)N/N=C/c3ccccc3)cc(C)nc12,–,–,–,–,–,–
O=C1OCC(CO)(CO)N=C1NNc1ccccc1[N+](=O)[O-],–,·,–,–,?,–
Cc1ccc(N2C(=O)CC(N3CCN(c4ccccn4)CC3)C2=O)cc1 (stereo not drawn),–,–,–,–,–,–
Cc1ccc(-c2ccc(NC(=O)C3C4C=CC(C4)C3C(=O)O)cc2)o1 (stereo not drawn),–,–,–,–,40µM,·
Cc1ccc(NC(=S)NNc2ccc([N+](=O)[O-])cc2S(=O)(=O)Nc2ccccc2C(=O)O)cc1C,–,–,–,–,22µM,–
CC(=O)Nc1ccc(S(=O)(=O)Nc2ccc([N+](=O)[O-])cc2)cc1,–,·,–,–,·,15.8µM
Cc1ccc(-c2nc(Nc3cccc(O)c3)c3ccccc3n2)cc1,·,·,·,·,–,?
Cc1nc2ccccc2nc1N/N=C/c1ccc(O)cc1,–,·,–,–,25.1µM,–
COc1cc(C(C(=O)NC(C)(C)C)N(C(=O)CNC(=O)c2cccs2)c2ccccc2)cc(OC)c1OC (stereo not drawn),–,–,–,–,–,12.6µM
Cc1ccc(N=Nc2c(N)n[nH]c2N)cc1,·,·,·,·,?,–
CCCc1cc(=O)[nH]c(Nc2cccc(Cl)c2Cl)n1,·,·,·,·,–,·
COC(=O)[C@H](CCSC)NC(=O)c1ccc(NC[C@@H](N)CS)cc1-c1ccccc1,–,·,·,–,·,–
Cc1c(C(=O)NCCN2CCOCC2)oc2ccc(S(=O)(=O)N3CCCCCC3)cc12,–,?,–,–,–,15.8µM
O=C(O)CC1=C(O)C(=O)N(c2ccccc2)C1c1ccc(Br)cc1 (stereo not drawn),–,–,–,–,24.9µM,–
CCCCN(CC)c1nc(C)nc2c1c(C)c(C)n2-c1c(C)cc(C)cc1C,–,·,·,–,·,–
COc1ccc(-c2cc(=O)c3c(O)c(OC)c(OC)c(OC)c3o2)cc1OC,–,·,–,–,·,–
Cc1ccc(NC(=O)Nc2sc(=S)n(C)c2C)cc1,–,–,–,–,25µM,–
SMILES,GAA spleen mod,GAA inh,GLA inh pH 4.5,aGal spleen mod,GAA glycogen,N370S GC
COc1ccc2nc(C)cc(SCC(=O)N/N=C/c3ccc(O)c(O)c3)c2c1,–,–,–,–,7.03µM,–
COc1oc(=O)c2cc(N)ccc2c1Cl,–,·,·,–,·,–
CC(=O)Oc1ccc2c(=O)c(Oc3ccccc3)c(C)oc2c1OC(C)=O,–,–,–,–,3.5µM,–
C(C#CCCCCCCCCC[n+]1ccccc1)#CCCCCCCCCC[n+]1ccccc1,·,·,·,·,·,11.2µM
CC(C)(C)C1CCC2(CC1)C(C#N)=C(SCC(=O)Nc1ccccc1)NC(=O)C2C#N (stereo not drawn),–,?,–,–,?,?
COc1ccc(C(c2c(NC(C)=O)sc3c2CCCC3)N2CCN(CCO)CC2)cc1OC (stereo not drawn),–,–,–,–,–,14.1µM
COc1cc(-c2nc3cnccn3c2Nc2ccc3c(c2)OCCO3)ccc1O,–,–,–,–,7µM,–
C=CCn1c(SCC(=O)c2ccc(O)c(O)c2)nnc1-c1cccnc1,–,·,–,–,?,–
C#CCOCCOCCOCCNc1nc(N2CCN(C(=O)CCCCCCCCCCNC(=O)Cn3cc(C[C@@H](C)O)nn3)CC2)nc(N2CCN(C(=O)CCCCCCCCCCNC(=O)[C@H](CCCCN)n3cc(C[C@@H](C)CC)nn3)CC2)n1,·,·,·,·,·,22µM
COc1cc(OC)cc(C2=Nn3c(nnc3-c3cccc(OC)c3)SC2)c1,–,·,·,–,·,–
CO[C@H]1C=CO[C@@]2(C)Oc3c(C)c(O)c4c(O)c(c5c(nc6cc(C)ccn65)c4c3C2=O)NC(=O)C(C)=CC=C[C@H](C)[C@H](O)[C@@H](C)[C@@H](O)[C@@H](C)[C@H](OC(C)=O)[C@@H]1C,–,–[15.4 µM],–,–,20µM,–
O=C1OCC(CO)(CO)N=C1NNc1cc(Cl)ccc1Cl,–,–,–,–,8.9µM,–
O=C1NC(=O)/C(=C/c2cccc3ccccc23)S1,·,·,·,·,–,–
O=C1c2ccccc2C(=O)N1OCc1cccc(Cl)c1,–,–,–,–,–,–
COc1cccc(NC(=O)NC2(C(F)(F)F)Oc3ccccc3O2)c1,–,–,–,–,8.91µM,–
COc1cc(CNc2ccc3[nH]c(=O)[nH]c3c2)ccc1OCC(=O)NC(C)(C)C,–,–,–,–,?,–
CN=c1scc(-c2ccco2)n1/N=C/c1ccc(O)c(O)c1,–,–,–,–,5.6µM,–
Cc1cc(NS(=O)(=O)c2ccccc2)cc(Cl)c1O,–,–,–,–,20µM,–[2.35 µM]
CCOC(=O)/C(C#N)=C\c1cc(C)n(-c2ccccc2)c1C,–,–,–,–,–,–
COc1c(O)cc2c(=O)oc3c(OC)c(O)cc4c(=O)oc1c2c34,–,·,–,–,·,–
Cc1cc(Nc2ccccc2)n(CCOC(=O)COc2ccccc2)n1,–,?,–,–,31.6µM,–
COC(=O)c1cc(NCc2c(F)cccc2Cl)ccc1N1CCOCC1,–,–,–,–,12.5µM,–
O=C1Cc2ccccc2C(=O)N1OCc1ccc(Cl)cc1Cl,–,–,–,–,25µM,–
COc1ccc(S(=O)(=O)c2c(C)c(NS(=O)(=O)c3ccccc3)cc(C)c2O)cc1,–,–,–,–,?,–
Cc1ccc(S(=O)(=O)Nc2cc(C)c(O)c(S(=O)(=O)c3ccc(C)cc3)c2)cc1,–,–,–,–,11µM,–
SMILES,GAA spleen mod,GAA inh,GLA inh pH 4.5,aGal spleen mod,GAA glycogen,N370S GC
Cc1ccc(CNc2nc(C)nc3sc4c(c23)CCC4)cc1,–,–,–,–,–,–
COc1cccc(-n2cc(C(=O)NCc3ccccc3OC)c3ccccc3c2=O)c1,·,·,·,·,39.8µM,·
CCN(Cc1ccccc1)S(=O)(=O)c1ccc(C(=O)N(CCCN(C)C)c2nc3cc(C)cc(C)c3s2)cc1,·,·,·,·,·,14µM
COc1cccc2c(SCC(=O)N/N=C/c3ccc(O)c(O)c3)cc(C)nc12,–,–,–,–,3.14µM,–
COc1cc(OC)cc(-c2nnc3n2N=C(c2ccc(OC)cc2OC)CS3)c1,–,·,·,–,·,–
CC(C)(Cc1ccc(O)cc1)NC(=O)CC(=O)N=Nc1c(O)[nH]c2cc(Br)ccc12,–,–,–,–,–,11.2µM
S=C(NCc1ccco1)N/N=C/c1ccc(Cl)cc1,–,–,–,–,–,–
CC1OC(OCC2OC(Oc3c(-c4ccc(O)cc4)oc4cc(O)cc(O)c4c3=O)C(O)C(O)C2O)C(O)C(O)C1O (stereo not drawn),–,·,–,–,?,–
CN1CCN(C2Cc3ccccc3Sc3ccc(S)cc32)CC1 (stereo not drawn),–,·,–,–,·,12.6µM
